Data published in PubChem BioAssay (EPA / NIEHS).
Records with an inconclusive call do not appear. The source made the active and inactive calls. How the source made its calls: active means hit-call score of the fitted dose curve at least 0.9, where 1 is the maximum; inconclusive means response in the unintended direction; inactive means score below 0.9.

biological target: human RAR-related Orphan Receptor beta (RORb), RORB (gene 6096) (UniProt Q92753); test: ATG_RORb_TRANS: Attagene TRANS-FACTORIAL HepG2 Assay for human RAR-related Orphan Receptor beta (RORb) (AID 2283010)
Method in brief: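 Read-out is reporter mRNA induction, quantified by RT-PCR with fluorescent capillary electrophoresis, 24 h post-dose in transiently transfected HepG2 expressing exogenous NR-Gal4 chimera. Activity fitted upward versus DMSO.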

Sequence of human RAR-related Orphan Receptor beta (RORb), RORB (gene 6096) (Q92753 whole entry, looked up, the tested form may be a part): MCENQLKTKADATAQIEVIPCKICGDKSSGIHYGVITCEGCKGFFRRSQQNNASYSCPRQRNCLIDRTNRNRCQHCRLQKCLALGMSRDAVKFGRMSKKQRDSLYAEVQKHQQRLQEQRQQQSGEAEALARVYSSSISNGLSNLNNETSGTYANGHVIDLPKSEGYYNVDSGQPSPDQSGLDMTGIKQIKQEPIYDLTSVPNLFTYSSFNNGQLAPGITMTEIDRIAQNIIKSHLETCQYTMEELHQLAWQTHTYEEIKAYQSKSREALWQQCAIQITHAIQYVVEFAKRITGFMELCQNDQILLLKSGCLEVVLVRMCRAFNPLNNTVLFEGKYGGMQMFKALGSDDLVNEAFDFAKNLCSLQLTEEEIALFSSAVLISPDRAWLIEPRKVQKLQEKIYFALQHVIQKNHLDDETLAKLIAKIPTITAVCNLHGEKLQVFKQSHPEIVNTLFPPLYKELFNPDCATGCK

| SMILES | outcome |
| --- | --- |
| CCCCCC/C=C\CCCCCCCC(=O)O | inactive |
| C[C@]12C=CC(=O)C=C1CC[C@@H]1[C@@H]2[C@@H](O)C[C@@]2(C)[C@H]1CC[C@]2(O)C(=O)CO | inactive |
| NC(=O)OCC(COC(N)=O)c1ccccc1 | inactive |
| C=C1C2CCC(C2)C1(C)C (stereo unspecified) | inactive |
| CCC(C)C=O (stereo unspecified) | inactive |

biological target: human RAR-related Orphan Receptor gamma (RORg), RORC (gene 6097) (UniProt P51449); test: ATG_RORg_TRANS: Attagene TRANS-FACTORIAL HepG2 Assay for human RAR-related Orphan Receptor gamma (RORg) (AID 2283011)
Method in brief: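 HepG2 cells transiently transfected with GAL4-UAS reporter units and chimeric RORg-Gal4 construct; after 24 h chemical exposure, reporter mRNA measured by RT-PCR with fluorescent capillary electrophoresis, gain of signal fitted against DMSO.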

Sequence of human RAR-related Orphan Receptor gamma (RORg), RORC (gene 6097) (P51449 whole entry, looked up, the tested form may be a part): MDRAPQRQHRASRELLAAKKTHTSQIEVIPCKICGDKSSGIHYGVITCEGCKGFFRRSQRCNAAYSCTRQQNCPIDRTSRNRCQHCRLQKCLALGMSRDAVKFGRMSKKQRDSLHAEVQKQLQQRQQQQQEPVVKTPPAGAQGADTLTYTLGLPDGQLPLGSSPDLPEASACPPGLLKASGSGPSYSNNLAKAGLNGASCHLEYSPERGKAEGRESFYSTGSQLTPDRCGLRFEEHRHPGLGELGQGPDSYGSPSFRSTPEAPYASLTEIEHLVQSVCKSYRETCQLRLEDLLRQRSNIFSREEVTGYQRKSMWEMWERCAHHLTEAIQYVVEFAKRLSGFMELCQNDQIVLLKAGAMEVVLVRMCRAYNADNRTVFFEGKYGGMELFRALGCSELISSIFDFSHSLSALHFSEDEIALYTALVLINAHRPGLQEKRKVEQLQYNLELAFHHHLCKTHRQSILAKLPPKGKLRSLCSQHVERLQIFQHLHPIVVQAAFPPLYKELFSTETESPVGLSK

| SMILES | outcome |
| --- | --- |
| C[C@]12C=CC(=O)C=C1CC[C@@H]1[C@@H]2[C@@H](O)C[C@@]2(C)[C@H]1CC[C@]2(O)C(=O)CO | inactive |
| NC(=O)OCC(COC(N)=O)c1ccccc1 | inactive |
| CC/C=C\C/C=C\C/C=C\CCCCCCCC(=O)O | inactive |
| CC(=O)c1ccc[nH]1 | inactive |
| CCCCCCCC(C)=O | inactive |
| C[C@]12CCC(=O)C=C1CC[C@@H]1[C@@H]2C(=O)C[C@@]2(C)[C@H]1CC[C@]2(O)C(=O)CO | inactive |
| CCC(C)C=O (stereo unspecified) | inactive |

biological target: Retinoic acid receptor RXR-alpha (Homo sapiens) (UniProt P19793); test: ATG_RXRa_TRANS: Attagene TRANS-FACTORIAL HepG2 Assay for human Retinoid X Receptor alpha (RXRa) (AID 2283012)
Method in brief: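 TRANS format reporting activity of exogenous RXRa-Gal4 chimera in transiently transfected HepG2, 24 h exposure. Reporter transcripts quantified by RT-PCR with capillary electrophoresis, with gain of signal scored relative to DMSO.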

Sequence of Retinoic acid receptor RXR-alpha (Homo sapiens) (P19793 whole entry, looked up, the tested form may be a part): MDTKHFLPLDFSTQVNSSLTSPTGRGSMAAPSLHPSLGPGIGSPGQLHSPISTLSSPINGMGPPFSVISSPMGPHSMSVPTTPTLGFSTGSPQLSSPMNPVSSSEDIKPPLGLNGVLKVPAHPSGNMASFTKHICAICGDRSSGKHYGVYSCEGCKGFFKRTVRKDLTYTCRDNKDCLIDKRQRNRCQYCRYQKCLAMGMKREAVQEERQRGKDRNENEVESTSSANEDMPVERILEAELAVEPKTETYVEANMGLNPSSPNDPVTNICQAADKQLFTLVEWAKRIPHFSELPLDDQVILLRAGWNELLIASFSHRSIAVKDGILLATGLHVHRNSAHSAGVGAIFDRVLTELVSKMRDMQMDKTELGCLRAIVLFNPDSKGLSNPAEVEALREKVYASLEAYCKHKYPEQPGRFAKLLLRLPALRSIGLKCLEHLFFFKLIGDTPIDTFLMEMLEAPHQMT

| SMILES | outcome | AC50 |
| --- | --- | --- |
| Oc1ccc(Cl)cc1Cc1cc(Cl)ccc1O | inactive | – |
| CCOC(=O)CC | inactive | – |
| CCCCCC/C=C\CCCCCCCC(=O)O | inactive | – |
| O=C1Nc2ccccc2C1(c1ccc(O)cc1)c1ccc(O)cc1 | inactive | – |
| C=CC(C)(CCC=C(C)C)OC(=O)CC(C)C (stereo unspecified) | inactive | – |
| CC(=O)C=CC1C(C)=CCC(C)C1(C)C (stereo unspecified) | inactive | – |
| ON(Cc1ccccc1)Cc1ccccc1 | inactive | – |
| CCC(=O)Oc1ccc(/C(CC)=C(\CC)c2ccc(OC(=O)CC)cc2)cc1 | inactive | – |
| CCCCCCC(O)CO (stereo unspecified) | inactive | – |
| C[C@]12C=CC(=O)C=C1CC[C@@H]1[C@@H]2[C@@H](O)C[C@@]2(C)[C@H]1CC[C@]2(O)C(=O)CO | inactive | – |
| Cc1ccc(N)c([N+](=O)[O-])c1 | inactive | – |
| CCCCCCCC/C=C\CCCCCCCC(=O)OCCO | inactive | – |
| CCCCCCCC/C=C\CCCCCCCC(=O)O | inactive | – |
| CC/C=C\C/C=C\C/C=C\CCCCCCCC(=O)O | inactive | – |
| CN(C)c1ccc(N=Nc2ccccc2C(=O)O)cc1 | inactive | – |
| N#CCc1ccc(Cl)cc1Cl | inactive | – |
| CC(C)c1ccc2c(c1)CC[C@H]1[C@](C)(CN)CCC[C@]21C | – | 6.76 µM (active) |

| SMILES | outcome | AC50 |
| --- | --- | --- |
| CC(=O)c1ccc[nH]1 | inactive | – |
| O=S1(=O)OC(c2ccc(O)cc2)(c2ccc(O)cc2)c2ccccc21 | inactive | – |
| CC(CC=O)c1ccccc1 (stereo unspecified) | inactive | – |
| Cc1oncc1C(=O)Nc1ccc(C(F)(F)F)cc1 | inactive | – |
| C=C[C@](C)(O)CC[C@@H]1[C@@]2(C)CCCC(C)(C)[C@@H]2CC[C@@]1(C)O | inactive | – |
| CCCCCCCCO[C@@H]1O[C@H](CO)[C@@H](O)[C@H](O)[C@H]1O | inactive | – |
| CC(C)=CCC[C@H](C)CCO | inactive | – |
| CCCCCCCCCCCSCC(=O)O | inactive | – |
| C[C@]12CCC(=O)C=C1CC[C@@H]1[C@@H]2C(=O)C[C@@]2(C)[C@H]1CC[C@]2(O)C(=O)CO | inactive | – |
| CCC(C)C=O (stereo unspecified) | inactive | – |
| C=CCCCCCCCCC(=O)OCCCC | inactive | – |
| Cc1cccc(N(C)C(=S)Oc2ccc3ccccc3c2)c1 | inactive | – |
| CCOC(F)(F)C(F)(F)C(F)(F)C(F)(F)F | inactive | – |
| O=S(=O)(Oc1ccc(Cl)cc1Cl)c1ccccc1 | inactive | – |
| CCN(CCO)c1cccc(C)c1 | inactive | – |
| CC=CC(F)(F)C(F)(F)C(F)(F)F | inactive | – |
| CCC(Cc1ccccc1)(C(=O)c1ccc(N2CCOCC2)cc1)N(C)C (stereo unspecified) | inactive | – |
